Potency data for 1 compound are collected here from PubChem BioAssay AID2585 (National Center for Advancing Translational Sciences (NCATS), 2010).

This is one part of the list. Inconclusive results are not listed. Active and inactive are the calls of the source. Calls come from the whole dose curve; as a rule, active = well fitted inhibition curve with a large enough effect; inconclusive = small, poorly fitted or top-dose-only effect; inactive = no such curve, though single readings can be large or run the other way.

For the assay, the target named is RecQ-like DNA helicase BLM (Homo sapiens) (UniProt P54132). The assay is described as follows: qHTS Confirmation Assay for Inhibitors of Bloom's syndrome helicase (BLM). Note: nearly all actives have a fitted effect of over 45% in size. The settings on record: BLM DNA unwinding, fluorescence quenching, biochemical. The text has this:
Survival of cells and the faithful propagation of the genome depend on elaborate mechanisms of detecting and repairing DNA damage. Treatment of advanced cancer relies on radiation therapy or chemotherapy, which kill cancer cells by causing extensive DNA damage. It is often found, that cancer cells develop resistance to therapy through enhanced activity of DNA repair functions; this has led to an increased interest in developing drugs that interfere with DNA repair, which could sensitize cancer cells to conventional therapy. This validation qHTS assay pertains to human BLM, which is important in resolving abnormal DNA structures formed during replication or homologous recombination. Shutting down the expression of BLM leads to chromosomal instability and higher radiation sensitivity in cultured cells. The validation assay was a fluorescence quenching based kinetic qHTS for BLM Helicase DNA unwinding. The activity was measured as ATP-dependent separation of a 20-bp DNA duplex extended by 30-nt single-stranded tails (forked duplex). The forked DNA substrate was tagged with rhodamine fluorophore (carboxytetramethyl rhodamine, TAMRA) and BHQ-2 (Black Hole Quencher 2) dark quencher. Strand separation results in an increase in the fluorescence of TAMRA (excitation 525 nm, emission 598 nm). […]
Potency is the fitted concentration of half-maximal effect.

Chain of RecQ-like DNA helicase BLM (Homo sapiens) (P54132 whole entry, looked up): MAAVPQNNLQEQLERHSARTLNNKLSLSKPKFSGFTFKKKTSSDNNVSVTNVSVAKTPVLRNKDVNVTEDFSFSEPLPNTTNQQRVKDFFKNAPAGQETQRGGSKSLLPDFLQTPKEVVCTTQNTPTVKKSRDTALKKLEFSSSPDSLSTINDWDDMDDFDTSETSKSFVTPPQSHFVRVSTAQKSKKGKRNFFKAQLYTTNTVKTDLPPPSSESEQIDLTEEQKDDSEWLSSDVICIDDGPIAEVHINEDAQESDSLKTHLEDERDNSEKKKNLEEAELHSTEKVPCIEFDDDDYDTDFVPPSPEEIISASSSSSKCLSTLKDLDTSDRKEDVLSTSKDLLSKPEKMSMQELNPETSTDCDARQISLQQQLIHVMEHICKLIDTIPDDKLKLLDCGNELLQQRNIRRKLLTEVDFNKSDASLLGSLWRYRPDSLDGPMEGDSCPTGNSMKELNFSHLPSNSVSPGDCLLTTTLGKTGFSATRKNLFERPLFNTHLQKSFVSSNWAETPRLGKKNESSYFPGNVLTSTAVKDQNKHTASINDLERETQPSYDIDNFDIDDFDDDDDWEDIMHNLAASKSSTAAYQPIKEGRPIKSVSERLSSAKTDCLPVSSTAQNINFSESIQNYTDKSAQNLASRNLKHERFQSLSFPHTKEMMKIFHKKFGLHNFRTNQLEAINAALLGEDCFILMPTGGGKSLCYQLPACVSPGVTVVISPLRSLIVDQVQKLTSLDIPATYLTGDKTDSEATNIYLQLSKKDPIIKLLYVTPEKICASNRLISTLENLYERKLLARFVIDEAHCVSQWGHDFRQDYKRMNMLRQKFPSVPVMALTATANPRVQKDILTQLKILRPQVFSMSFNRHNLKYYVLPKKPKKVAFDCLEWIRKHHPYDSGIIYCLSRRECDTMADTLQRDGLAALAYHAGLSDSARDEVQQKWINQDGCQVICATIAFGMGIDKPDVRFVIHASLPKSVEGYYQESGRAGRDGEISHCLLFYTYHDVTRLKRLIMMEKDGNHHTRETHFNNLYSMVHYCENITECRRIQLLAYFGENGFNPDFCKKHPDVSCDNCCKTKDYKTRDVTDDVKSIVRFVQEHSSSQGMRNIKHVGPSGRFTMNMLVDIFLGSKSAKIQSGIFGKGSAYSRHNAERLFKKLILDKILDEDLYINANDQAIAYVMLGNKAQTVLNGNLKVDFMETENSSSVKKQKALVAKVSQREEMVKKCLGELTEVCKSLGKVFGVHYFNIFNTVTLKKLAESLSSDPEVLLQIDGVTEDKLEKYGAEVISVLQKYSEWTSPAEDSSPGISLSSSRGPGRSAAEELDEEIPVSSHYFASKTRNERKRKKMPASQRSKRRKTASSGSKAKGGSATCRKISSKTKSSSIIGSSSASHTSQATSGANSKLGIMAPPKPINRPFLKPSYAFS

Turning to `O=C(O)c1cc[c]([Sb](=[O])([OH])[OH])cc1[N+](=O)[O-]`, the Potency is 8.57 µM (active).
